Laboratory results: PubChem BioAssay (EPA / NIEHS)
Records with an inconclusive call do not appear. Calls of active or inactive are those of the source. The calls were made as follows, unless noted: active = hit-call score of the fitted dose curve at least 0.9, where 1 is the maximum; inactive = score below 0.9.

Assays:
[1] = target: Cellular tumor antigen p53 (Homo sapiens) (UniProt P04637); assay: TOX21_p53_BLA_p2_ratio: Tox21 HCT-116 p53 Agonism Beta-lactamase Assay, Ratio, Phase 2 (AID 2283592; active = hit-call score of the fitted dose curve at least 0.9, where 1 is the maximum)
Sequence of Cellular tumor antigen p53 (Homo sapiens) (P04637 whole entry, looked up): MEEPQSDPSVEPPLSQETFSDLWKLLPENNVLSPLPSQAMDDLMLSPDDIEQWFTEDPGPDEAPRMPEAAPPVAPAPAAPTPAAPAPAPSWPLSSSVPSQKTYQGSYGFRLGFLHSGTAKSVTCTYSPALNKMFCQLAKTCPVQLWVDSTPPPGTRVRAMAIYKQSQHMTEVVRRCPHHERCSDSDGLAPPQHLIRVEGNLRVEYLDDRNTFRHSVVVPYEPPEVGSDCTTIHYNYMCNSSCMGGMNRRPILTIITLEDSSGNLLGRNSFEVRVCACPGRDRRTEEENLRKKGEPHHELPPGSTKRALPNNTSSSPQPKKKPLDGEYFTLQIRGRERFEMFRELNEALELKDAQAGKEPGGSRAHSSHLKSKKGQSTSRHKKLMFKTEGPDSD
How it was run: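 Readout: blue/green (460/530 nm) FRET emission ratio after 2 h CCF4-AM loading at room temperature, excitation 405 nm. HCT116 p53 bla cells, 16 h compound exposure at 37C, 5% CO2; agonist direction fitted against DMSO baseline.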

[2] = TOX21_p53_BLA_p3_viability: Viability Assessment in the Tox21 HCT-116 p53 Agonism Beta-lactamase Assay, Phase 3 (AID 2283593; active = hit-call score of the fitted dose curve at least 0.9, where 1 is the maximum;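 also: cells exposed to compound for 16 h before reading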)
How it was run: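 HCT116 cells, 4000/well, dosed 5 h after plating by pin transfer (217-fold dilution from DMSO stock) and incubated 16 h at 37C, 5% CO2. Viability read as ATP luminescence with CellTiter-Glo after 30 min at room temperature.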

[3] = target: Cellular tumor antigen p53 (Homo sapiens) (UniProt P04637); assay: TOX21_p53_BLA_p3_ratio: Tox21 HCT-116 p53 Agonism Beta-lactamase Assay, Ratio, Phase 3 (AID 2283596; active = hit-call score of the fitted dose curve at least 0.9, where 1 is the maximum)
How it was run: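 Cells were seeded at 4000/well, rested 5 h at 37C, then dosed with DMSO compound solutions (217-fold dilution) for 16 h. CCF4-AM substrate was loaded for 2 h at room temperature, and the 460/530 nm emission ratio was fitted for gain of signal versus DMSO.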

[4] = TOX21_p53_BLA_p4_viability: Viability Assessment in the Tox21 HCT-116 p53 Agonism Beta-lactamase Assay, Phase 4 (AID 2283597; active = hit-call score of the fitted dose curve at least 0.9, where 1 is the maximum;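 also: hits lower the luminescence signal meaning cytotoxicity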)
How it was run: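 ATP content by CellTiter-Glo luminescence, 30 min RT, read after the beta-lactamase ratio step. Cells: HCT116, 4000/well, compound added after 5 h, exposure 16 h at 37C. Signal loss = reduced viability.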

[5] = target: Cellular tumor antigen p53 (Homo sapiens) (UniProt P04637); assay: TOX21_p53_BLA_p5_ratio: Tox21 HCT-116 p53 Agonism Beta-lactamase Assay, Ratio, Phase 5 (AID 2283599; active = hit-call score of the fitted dose curve at least 0.9, where 1 is the maximum)
How it was run: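 HCT-116 p53-bla cells (4000/well) plated 5 h, dosed with compound (217-fold DMSO dilution) for 16 h at 37 C; CCF4-AM substrate 2 h at room temperature. Activity is the 460/530 nm emission ratio (405 nm excitation), fitted in gain-of-signal direction versus DMSO.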

[6] = TOX21_p53_BLA_p5_viability: Viability Assessment in the Tox21 HCT-116 p53 Agonism Beta-lactamase Assay, Phase 5 (AID 2283600; active = hit-call score of the fitted dose curve at least 0.9, where 1 is the maximum)
How it was run: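 ATP luminescence (CellTiter-Glo, 30 min, RT) served as the viability read-out, with loss of signal indicating cytotoxicity. Compounds in DMSO were pinned at a 217-fold dilution onto 4000 cells/well and incubated 16 h, 37C.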

[7] = target: Cellular tumor antigen p53 (Homo sapiens) (UniProt P04637); assay: TOX21_p53_BLA_p4_ratio: Tox21 HCT-116 p53 Agonism Beta-lactamase Assay, Ratio, Phase 4 (AID 2283601; active = hit-call score of the fitted dose curve at least 0.9, where 1 is the maximum)
How it was run: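 HCT-116 p53 beta-lactamase reporter cells (4000/well) preincubated 5 h, then compound (217-fold dilution of DMSO stock) for 16 h at 37C. CCF4-AM substrate added 2 h at room temperature; 460/530 nm emission ratio fitted upward versus DMSO.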

[8] = CCTE_Harrill_HTTr_Viability_MCF7: CCTE's 6-hour Cell Viability Assessment for the High-Throughput Transcriptomics (HTTr) Platform, in MCF-7 cells cultured in DMEM + 10% fetal bovine serum, Harrill Lab (AID 2284010)
How it was run: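 Read-out is propidium iodide gain of signal by high-content imaging, reflecting membrane integrity loss. Measurements are taken 6 h after dosing, eight concentrations per chemical, with DMSO serving as baseline for bidirectional curve fitting.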

[9] = CCTE_Harrill_HTTr_Apoptosis_MCF7: CCTE's 6-hour Apoptosis Assessment for the High-Throughput Transcriptomics (HTTr) Platform, in MCF-7 cells cultured in DMEM + 10% fetal bovine serum, Harrill Lab (AID 2284011)
How it was run: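 Read-out: CellEvent Caspase 3/7 Green signal by high content imaging, gain-of-signal indicating apoptosis. MCF-7 cells, DMEM + 10% FBS, eight-point dilution series, 6 h exposure. Curves fitted bidirectionally relative to DMSO negative control.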

[10] = CCTE_Shafer_MEA_dev_firing_rate_mean: CCTE's Neural Network Formation Assay for Mean Firing Rate, Shafer Lab (AID 2284031)
How it was run: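 Steps: seed rat cortical cells (1.5 x 10^5/well) with laminin on PEI-coated MEA; dose day 0; record DIV 5/7/9/12, full media and compound exchange after DIV 5 and 9 recordings; compute well-mean firing rate AUC.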

[11] = CCTE_Shafer_MEA_dev_per_burst_spike_percent: CCTE's Neural Network Formation Assay for Percent of Spikes in a Burst, Shafer Lab (AID 2284032)
How it was run: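 Value is trapezoidal AUC over recordings on days 5, 7, 9 and 12 of the well-mean fraction of spikes falling in single-electrode bursts; rat cortical cultures exposed continuously from plating, treatment renewed DIV 5 and 9, fitted downward against DMSO.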

[12] = CCTE_Shafer_MEA_dev_active_electrodes_number: CCTE's Neural Network Formation Assay for Number of Active Electrodes, Shafer Lab (AID 2284040; active = hit-call score of the fitted dose curve at least 0.9, where 1 is the maximum)
How it was run: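 Counts electrodes per well firing at least 5 spikes/min, recorded on days 5, 7, 9 and 12 in rat cortical cultures dosed continuously from plating (treatment refreshed DIV 5, 9). Value is the area under the curve over recordings, fitted downward relative to DMSO.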

[13] = CCTE_Shafer_MEA_dev_bursting_electrodes_number: CCTE's Neural Network Formation Assay for Number of Bursting Electrodes, Shafer Lab (AID 2284043; active = hit-call score of the fitted dose curve at least 0.9, where 1 is the maximum)
How it was run: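 Rat cortical primary neurons, 48-well MEA, 16 electrodes/well; dosing DIV 0–12, re-dosed with full media change DIV 5, 9. Recordings DIV 5/7/9/12, AxIS adaptive spike detector; bursting electrode = ≥1 burst/2 min. AUC across days; loss of signal vs DMSO.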

[14] = CCTE_Shafer_MEA_dev_per_burst_interspike_interval: CCTE's Neural Network Formation Assay for Burst Interspike Interval, Shafer Lab (AID 2284044)
How it was run: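 Readout is the average time between spikes inside single-electrode bursts, taken as a well mean across bursting electrodes. Cortical neurons from rat developed networks on MEA plates under continuous 12-day exposure; recordings on days 5, 7, 9 and 12 were integrated by trapezoidal AUC.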

[15] = CCTE_Shafer_MEA_dev_burst_duration_mean: CCTE's Neural Network Formation Assay for Mean Burst Duration, Shafer Lab (AID 2284045)
How it was run: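 Rat cortical cultures, 1.5 x 10^5 cells/well with laminin drop; continuous dosing days 0–12, media plus treatment refreshed DIV 5, 9. AxIS adaptive spike detection; mean single-electrode burst duration, AUC over four recordings, negative direction vs DMSO.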

[16] = CCTE_Shafer_MEA_dev_interburst_interval_mean: CCTE's Neural Network Formation Assay for Mean Interburst Interval, Shafer Lab (AID 2284046);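 also: well-mean interburst interval of bursting electrodes as AUC over four recording days; curve fitted for decrease in interburst interval relative to DMSO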
How it was run: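 Network formation assay in primary rat cortical cultures, exposed from DIV 0 to 12. Mean interburst interval per well, integrated as AUC over four recordings.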

[17] = CCTE_Shafer_MEA_dev_network_spike_number: CCTE's Neural Network Formation Assay for Number of Network Spikes, Shafer Lab (AID 2284048)
How it was run: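 Rat cortical primary cultures on 48-well MEA (16 electrodes/well); continuous exposure DIV 0–12, full medium and treatment exchange DIV 5, 9. Readout: network spike count, AxIS adaptive detection, recordings DIV 5/7/9/12 collapsed to AUC; loss-of-signal fit, DMSO baseline.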

[18] = CCTE_Shafer_MEA_dev_network_spike_peak: CCTE's Neural Network Formation Assay for Mean Number of Electrodes in Network Spike, Shafer Lab (AID 2284049)
How it was run: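 Network-spike peak electrode count from recordings on days 5, 7, 9 and 12 was combined as trapezoidal area under the curve. Rat cortical cultures were treated continuously from plating, with compound renewed at each feed (DIV 5, 9); fits versus DMSO.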

[19] = CCTE_Shafer_MEA_dev_spike_duration_mean: CCTE's Neural Network Formation Assay for Mean Spike Duration, Shafer Lab (AID 2284051);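 also: mean network spike duration pooled as area under curve over DIV 5 to 12 recordings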
How it was run: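 With DMSO as baseline, loss of mean network spike duration was scored from extracellular recordings of rat cortical neurons on MEA plates. Exposure spanned plating to DIV 12; the four recording days were collapsed into one AUC value.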

[20] = CCTE_Shafer_MEA_dev_network_spike_duration_std: CCTE's Neural Network Formation Assay for Standard Deviation of Network Spike Duration, Shafer Lab (AID 2284052);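 also: area under curve of spike duration SD across recording days 5 to 12; hits are decreases in network spike duration SD versus DMSO vehicle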
How it was run: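 Developing networks of rat cortical neurons were exposed over twelve days in vitro on 48-well MEA plates. Trapezoidal AUC of recordings (DIV 5–12) was analysed for signal loss relative to DMSO vehicle.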

[21] = CCTE_Shafer_MEA_dev_per_network_spike_spike_number_mean: CCTE's Neural Network Formation Assay for Mean Number of Spikes in a Network Spike, Shafer Lab (AID 2284053)
How it was run: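 First, rat cortical cells (1.5 x 10^5/well) were seeded onto MEA wells; second, dosing began at plating and was refreshed on DIV 5 and 9; finally, network-spike spike counts across DIV 5–12 were summarized as AUC.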

[22] = CCTE_Shafer_MEA_dev_per_network_spike_spike_percent: CCTE's Neural Network Formation Assay for Percent of Spikes in a Network Spike, Shafer Lab (AID 2284054)
How it was run: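 Read-out: percent of spikes falling in a 0.05 s window at network-spike peak, from spontaneous MEA recordings on days 5, 7, 9 and 12; trapezoidal AUC; loss of signal versus DMSO. Rat cortical cultures, compound present throughout.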

[23] = UKN5_HCS_SBAD2_cell_viability: Viability Assessment in the University of Konstanz (UKN) Leist Lab Neurite Outgrowth Assay in human iPSC-derived immature Dorsal Root Ganglia Neurons (UKN5) (AID 2284056)
How it was run: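 iPSC-derived immature peripheral neurons (SBAD2) seeded on Matrigel with CHIR99021, SU5402 and DAPT, dosed 1 h later for 24 h. Viability from Hoechst H-33342 and calcein-AM live staining, high-content imaging; bidirectional fit versus DMSO.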

[24] = CCTE_Shafer_MEA_dev_LDH: CCTE's Lactate Dehydrogenase Assay for Cytotoxicity in the Neural Network Formation Assay, Shafer Lab (AID 2284068; active = hit-call score of the fitted dose curve at least 0.9, where 1 is the maximum;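 also: exposure for twelve days from plating with re-dosing on DIV 5 and 9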)
How it was run: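 Developing rat cortical networks on MEA plates are exposed to compound for 12 days from plating. LDH activity is measured spectrophotometrically, with DMSO as baseline.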

[25] = UKN5_HCS_SBAD2_neurite_outgrowth: University of Konstanz (UKN) Leist Lab Neurite Outgrowth Assay in human iPSC-derived immature Dorsal Root Ganglia Neurons (UKN5) (AID 2284070); details: actives raise or lower the signal
How it was run: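 Thaw, seed on Matrigel (100.000 cells/cm2), dose 1 h later; at 23 h live-stain with H-33342 and calcein-AM for 60 min; image at 24 h. Neurite area fitted bidirectionally vs DMSO.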

[26] = CCTE_Shafer_MEA_dev_AB: CCTE's Alamar Blue Assay for Cytotoxicity in the Neural Network Formation Assay, Shafer Lab (AID 2284083; active = hit-call score of the fitted dose curve at least 0.9, where 1 is the maximum;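 also: resazurin reduction fluorescence as viability of cultured neurons; twelve days of exposure from plating with re-dosing on DIV 5 and 9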)
How it was run: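 Cytotoxicity companion to the developmental MEA: primary rat cortical neurons, 12-day exposure starting day 0, compound refreshed DIV 5 and 9; resazurin fluorescence, fitted against DMSO vehicle.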

[27] = CCTE_Shafer_MEA_dev_mutual_information_norm: CCTE's Neural Network Formation Assay for Mutual Information Normalization, Shafer Lab (AID 2284091)
How it was run: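 Neurons from rat cortex were seeded at 1.5 x 10^5 cells/well onto PEI-coated MEAs in a laminin drop, then exposed to compound from day 0 for twelve days. Network recordings on four days gave mutual information, summarised by AUC relative to DMSO.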

Measured: outcome

C[C@@H]1C[C@H]2[C@@H]3CCC4=CC(=O)C=C[C@]4(C)[C@@]3(F)[C@@H](O)C[C@]2(C)[C@@]1(O)C(=O)CO
inactive: [1] | [2] | [3] | [4] | [5] | [6] | [7] | [8] | [9] | [10] | [11] | [12] | [13] | [14] | [15] | [16] | [17] | [18] | [19] | [20] | [21] | [22] | [23] | [24] | [25] | [26] | [27]
